From PubChem BioAssay come the findings set out here.

Each structure is given as a SMILES string. Values without a mark were called inactive. For some of these results: Measured potencies and affinities stand elsewhere. Active and inactive are the calls of the source. Unless noted, the rule behind the calls is not given here.

Assay [1] in a line: antimalarial activity against Dd2 strain (AID 2302;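 active = growth inhibition above 50% at the single 2 µM test dose, taken to imply half-maximal potency below 2 µM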;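 note: 0% = DMSO untreated growth and 100% = chloroquine plus artemisinin killed control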). To be noted: P. falciparum Dd2 in RBCs, LDH growth readout, 72 h; at 2 µM; active compounds read high.
Assay [2] can be described thus: HepG2 cytotoxicity, primary screen, cytotoxicity control for P. falciparum antimalarial project, cell-based, ATP luminescence (AID 2303;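 active = inhibition above 50%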;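 note: 0% = DMSO wells and 100% = digitonin-killed cells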). To be noted: HepG2 viability, 24-48 h, at 10 µM, active compounds read high.
The target in assay [3] is L-lactate dehydrogenase (Plasmodium falciparum (isolate CDC / Honduras)) (UniProt Q27743). The assay can be described thus: PfLDH activity inhibition – cell lysate, 3D7 strain, counter-screen for P. falciparum growth inhibition project (AID 2304).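 Note: 0% = vehicle and 100% = reference inhibitor.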 Conditions: P. falciparum 3D7 crude extract, LDH APAD/NBT absorbance; at 2 µM; active compounds read high. (In general: The purpose of a counterscreen is to sort out artefacts and off-target activity.)

Assay [4] can be described thus: inhibition of 3D7 malaria parasite growth – strain 3D7 (AID 2306).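 Note: 0% = DMSO wells and 100% = chloroquine plus artemisinin control wells.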 To be noted: P. falciparum 3D7 erythrocytic growth, LDH absorbance, 72 h; at 2 µM; active compounds read high.
Assay [5] concerns the target Calcium-dependent protein kinase 1 (Plasmodium falciparum (isolate 3D7)) (UniProt P62344). As to the kind of experiment: PfCDPK1 kinase inhibitors, biochemical, TCAMS library (AID 1159585; cut-off not given, nearly all actives have IC50 up to about 0.98 µM;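 note: inhibitors leave more ATP so luminescence rises with inhibition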). To be noted: recombinant PfCDPK1, Kinase-Glo ATP depletion luminescence.
Assay [6] deals with Plasmodium falciparum protein kinase 6 (PK6, PF3D7_1337100) (UniProt Q8IDW1). As to the kind of experiment: PfPK6 kinase inhibitors, biochemical, TCAMS library (AID 1159586). To be noted: recombinant PfPK6, Kinase-Glo ATP depletion luminescence.
In assay [7] the target is Protein kinase 7 (PK7), Plasmodium falciparum 3D7 (PF3D7_0213400) (UniProt Q7YTF7). As to the kind of experiment: inhibition of Plasmodium PK7 catalytic activity – biochemical, TCAMS antimalarial set, Kinase-Glo luminescence (AID 1159587). To be noted: recombinant PfPK7, Kinase-Glo ATP depletion luminescence. (In general: In Kinase-Glo more light means more ATP remaining.)

The target of assay [8] is Calcium-dependent protein kinase 4 (Plasmodium falciparum (isolate 3D7)) (UniProt Q8IBS5). The assay can be described thus: PfCDPK4 kinase inhibitors, biochemical, TCAMS library (AID 1159588; cut-off not given, nearly all actives have IC50 up to about 0.91 µM). Conditions: recombinant PfCDPK4, Kinase-Glo ATP depletion luminescence.

Usually inhibition stands for the change of the read-out against control, counted positive when it falls.

Chain of Calcium-dependent protein kinase 1 (Plasmodium falciparum (isolate 3D7)) (P62344 whole entry, looked up): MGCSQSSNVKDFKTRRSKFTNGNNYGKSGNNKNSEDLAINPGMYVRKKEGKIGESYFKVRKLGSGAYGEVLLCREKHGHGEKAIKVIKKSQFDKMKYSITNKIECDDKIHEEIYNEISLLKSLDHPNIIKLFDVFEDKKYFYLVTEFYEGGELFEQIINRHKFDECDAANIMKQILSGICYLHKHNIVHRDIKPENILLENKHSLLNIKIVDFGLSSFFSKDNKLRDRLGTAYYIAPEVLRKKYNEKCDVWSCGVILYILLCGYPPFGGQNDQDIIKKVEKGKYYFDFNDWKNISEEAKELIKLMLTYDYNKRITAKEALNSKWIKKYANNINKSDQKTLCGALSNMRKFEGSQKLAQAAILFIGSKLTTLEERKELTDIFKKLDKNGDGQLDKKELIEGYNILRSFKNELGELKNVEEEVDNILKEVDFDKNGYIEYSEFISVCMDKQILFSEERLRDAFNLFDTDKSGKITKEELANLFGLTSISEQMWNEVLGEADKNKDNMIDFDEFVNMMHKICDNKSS
Chain of Protein kinase 7 (PK7), Plasmodium falciparum 3D7 (PF3D7_0213400) (Q7YTF7 1-343): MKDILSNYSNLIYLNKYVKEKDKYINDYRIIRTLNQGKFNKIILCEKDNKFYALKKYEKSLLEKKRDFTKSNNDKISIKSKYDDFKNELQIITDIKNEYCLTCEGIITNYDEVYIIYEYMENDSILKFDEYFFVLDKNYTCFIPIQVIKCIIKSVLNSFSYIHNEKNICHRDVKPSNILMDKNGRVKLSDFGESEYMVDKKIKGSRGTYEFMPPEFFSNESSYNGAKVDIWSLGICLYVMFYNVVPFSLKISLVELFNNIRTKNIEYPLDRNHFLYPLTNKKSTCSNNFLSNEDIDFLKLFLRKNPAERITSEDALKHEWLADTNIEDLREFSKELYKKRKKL
Chain of Calcium-dependent protein kinase 4 (Plasmodium falciparum (isolate 3D7)) (Q8IBS5 whole entry, looked up): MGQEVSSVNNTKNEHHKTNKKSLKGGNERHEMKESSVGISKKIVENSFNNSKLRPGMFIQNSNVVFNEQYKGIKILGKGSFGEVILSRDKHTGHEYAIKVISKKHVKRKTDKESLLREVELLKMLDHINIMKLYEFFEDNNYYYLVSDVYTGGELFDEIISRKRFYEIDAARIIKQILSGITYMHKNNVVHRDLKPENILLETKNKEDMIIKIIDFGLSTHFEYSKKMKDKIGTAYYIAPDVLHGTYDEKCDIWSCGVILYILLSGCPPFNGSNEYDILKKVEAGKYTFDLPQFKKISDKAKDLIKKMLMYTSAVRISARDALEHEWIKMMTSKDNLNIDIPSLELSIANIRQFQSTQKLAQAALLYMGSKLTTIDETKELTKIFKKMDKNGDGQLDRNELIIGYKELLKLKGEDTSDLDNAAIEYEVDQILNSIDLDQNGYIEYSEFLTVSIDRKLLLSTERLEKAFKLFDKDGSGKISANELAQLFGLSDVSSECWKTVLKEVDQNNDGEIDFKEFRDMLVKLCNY
Chain of Plasmodium falciparum protein kinase 6 (PK6, PF3D7_1337100) (Q8IDW1 1-305): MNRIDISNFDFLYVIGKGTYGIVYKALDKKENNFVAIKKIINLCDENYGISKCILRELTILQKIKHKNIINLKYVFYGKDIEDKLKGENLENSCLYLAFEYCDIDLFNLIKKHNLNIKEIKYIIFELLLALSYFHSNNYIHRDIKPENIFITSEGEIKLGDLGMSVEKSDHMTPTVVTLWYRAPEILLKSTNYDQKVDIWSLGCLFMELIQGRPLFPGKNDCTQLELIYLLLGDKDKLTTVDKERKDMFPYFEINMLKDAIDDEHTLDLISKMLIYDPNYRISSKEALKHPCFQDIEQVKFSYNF
Chain of L-lactate dehydrogenase (Plasmodium falciparum (isolate CDC / Honduras)) (Q27743 whole entry, looked up): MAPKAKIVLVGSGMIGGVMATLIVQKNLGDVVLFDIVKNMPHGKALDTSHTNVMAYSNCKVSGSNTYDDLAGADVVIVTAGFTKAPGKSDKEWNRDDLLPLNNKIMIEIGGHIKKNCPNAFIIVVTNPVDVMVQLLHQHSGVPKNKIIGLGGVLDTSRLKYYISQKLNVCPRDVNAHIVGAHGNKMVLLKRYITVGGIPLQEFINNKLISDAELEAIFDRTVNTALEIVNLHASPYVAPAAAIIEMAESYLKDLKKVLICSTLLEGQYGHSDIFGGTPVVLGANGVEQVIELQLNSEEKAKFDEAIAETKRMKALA

As for `CS(=O)(=O)N(CC(O)Cn1c2ccc(Cl)cc2c2cc(Cl)ccc21)c1ccccc1` (stereo not given), the growth inhibition in assay [1] is 98% (active); in assay [4] it was 101% (active). The inhibition in assay [2] was 2%; in assay [3], 0%. The outcome in assay [5], in assay [6], in assay [7] and in assay [8] was inactive.

Take `CC(=O)Nc1ccc(S(=O)(=O)Nc2ccc(Nc3nc(C)cc(N4CCCCC4)n3)cc2)cc1`: the figures for the growth inhibition in assay [1] and in assay [4] were 54% (active) and 89% (active), respectively. Also, the results for the inhibition in assay [2] and in assay [3] were 23% and 0%, respectively. Moreover, the outcome in assay [5], in assay [6], in assay [7] and in assay [8] was inactive.

`NC(=O)c1ccccc1OCC(=O)Nc1ccc(-c2cccc(-c3nc4ccc(C(F)(F)F)cc4[nH]3)c2)cc1`: the growth inhibition is 11% in assay [1] and 100% (active) in assay [4]. For the same compound, the inhibition in assay [2] is 51% (active); in assay [3], -8%. The outcome in assay [5], in assay [6], in assay [7] and in assay [8] was inactive.

Turning to `C[C@H](NC(=O)c1c(CN2CCC(N3CCCCC3=O)CC2)c(-c2cccs2)nc2ccccc12)C1CCCCC1`, the growth inhibition in assay [1] is 73% (active); in assay [4], 91% (active). For the same compound, the inhibition in assay [2] is 8%; in assay [3], 2%. The result in assay [5], in assay [6], in assay [7] and in assay [8] was inactive.

On to `CC1CN(S(=O)(=O)c2ccc(NC(=O)c3cc(-c4ccccc4O)n[nH]3)cc2)CC(C)O1` (stereo not given), for which the growth inhibition in assay [1] was 93% (active); in assay [4] it was 97% (active). For the same compound, the inhibition in assay [2] was 21%; in assay [3], 1%. Besides, the result in assay [5], in assay [6], in assay [7] and in assay [8] was inactive.

Consider `O=C(N[C@@H](CC1CCCCC1)C(=O)NCCN1CCCCC1)c1ccc(O)c(-c2cccc(C(F)(F)F)c2)c1`, for which the growth inhibition is 97% (active) in assay [1] and 99% (active) in assay [4]. Also, the results for the inhibition in assay [2] and in assay [3] were -5% and 6%, respectively. Further, the outcome in assay [5], in assay [6], in assay [7] and in assay [8] was inactive.

With `O=C(/C=C/c1ccc(Cl)c(Cl)c1)NCCCCCN1CCC(NC(=O)Nc2cc(Cl)ccc2Cl)CC1`, the growth inhibition in assay [1] is 31%; in assay [4], 99% (active). The values for the inhibition in assay [2] and in assay [3] were 99% (active) and 0%, respectively. Moreover, the outcome in assay [5], in assay [6], in assay [7] and in assay [8] was inactive.

In the case of `CCCCC(=O)Nc1nonc1-c1ccc(OCC)c(OCC)c1`, the growth inhibition in assay [1] is 95% (active); in assay [4], 101% (active). Also, the inhibition in assay [2] is 9%; in assay [3], -1%. For the same compound, the result in assay [5], in assay [6], in assay [7] and in assay [8] was inactive.

Consider `Clc1ccc(Sc2cncnc2N2CCOCC2)cc1`, for which the growth inhibition in assay [1] was -6%; in assay [4], 95% (active). Moreover, the figures for the inhibition in assay [2] and in assay [3] were 66% (active) and -2%, respectively. Besides, the result in assay [5], in assay [6], in assay [7] and in assay [8] was inactive.

In the case of `COc1ccc(Nc2nccc(-c3ccc4ccnc(NCCCCN)c4c3)n2)cc1`, the results for the growth inhibition in assay [1] and in assay [4] were 47% and 95% (active), respectively. Besides, the results for the inhibition in assay [2] and in assay [3] were 15% and 6%, respectively. Further, the result in assay [5], in assay [6], in assay [7] and in assay [8] was inactive.

For `Cc1cc(Nc2cccc(C(F)(F)F)c2)nc(NCc2ccccc2)n1`, the growth inhibition is 95% (active) in assay [1] and 102% (active) in assay [4]. In addition, the inhibition in assay [2] was 17%; in assay [3], 0%. In addition, the result in assay [5], in assay [6], in assay [7] and in assay [8] was inactive.

For `Cc1ccc(O)c(Nc2c3c(c(C#N)c4nc5ccccc5n24)CCC3)c1`, the figures for the growth inhibition in assay [1] and in assay [4] were 2% and 85% (active), respectively. The inhibition in assay [2] was 7%; in assay [3] it was -3%. Also, the outcome in assay [5], in assay [6], in assay [7] and in assay [8] was inactive.

On to `COc1cc(C2CCN(CCCCNC(=O)c3ccc(NC(=O)c4cc(C(F)(F)F)cc(C(F)(F)F)c4)cc3)CC2)ccc1OC(C)C`, for which the growth inhibition in assay [1] and in assay [4] was 100% (active) each time. The values for the inhibition in assay [2] and in assay [3] were 21% and 4%, respectively. In addition, the outcome in assay [5], in assay [6], in assay [7] and in assay [8] was inactive.

For the compound `COc1ccc(CNC2CCN(C)CC2)cc1-c1ccc(S(=O)(=O)NC2CCC2)cc1`, the growth inhibition in assay [1] was 76% (active); in assay [4], 98% (active). In addition, the inhibition in assay [2] is 58% (active); in assay [3], 1%. Also, the outcome in assay [5], in assay [6], in assay [7] and in assay [8] was inactive.

As to `CCCCNc1cc(C)nc(NCc2ccccc2)n1`, the results for the growth inhibition in assay [1] and in assay [4] were 37% and 97% (active), respectively. Moreover, the inhibition was 23% in assay [2] and 3% in assay [3]. The result in assay [5], in assay [6], in assay [7] and in assay [8] was inactive.

For `Cc1ccc(-c2[nH]n3c(=O)c4c(nc3c2C)CCCC4)cc1`, the growth inhibition in assay [1] is 87% (active); in assay [4], 97% (active). Further, the inhibition was 16% in assay [2] and -1% in assay [3]. In addition, the outcome in assay [5], in assay [6], in assay [7] and in assay [8] was inactive.

As to `COc1ccccc1C1CCN(C2CCC(NC(=O)c3cc4cc(C(C)C)ccc4[nH]3)CC2)CC1` (stereo not given), the growth inhibition in assay [1] is 98% (active); in assay [4], 101% (active). Besides, the inhibition in assay [2] was 100% (active); in assay [3], -4%. The outcome in assay [5], in assay [6], in assay [7] and in assay [8] was inactive.

Consider `O=C(Nc1ccc(Cl)c(Cl)c1)N1CCC(CNCc2cccc([N+](=O)[O-])c2)CC1`, for which the figures for the growth inhibition in assay [1] and in assay [4] were 6% and 98% (active), respectively. Also, the inhibition is 13% in assay [2] and 2% in assay [3]. For the same compound, the result in assay [5], in assay [6], in assay [7] and in assay [8] was inactive.

As to `C=CCN1C(=O)C(C(C)=O)=C(O)C1c1ccccc1` (stereo not given), the growth inhibition in assay [1] was 97% (active); in assay [4], 93% (active). For the same compound, the figures for the inhibition in assay [2] and in assay [3] were 41% and -4%, respectively. Also, the outcome in assay [5], in assay [6], in assay [7] and in assay [8] was inactive.

For the compound `O=C(NCc1cccs1)[C@H](Cc1ccccc1)Nc1ccnc(NCCc2ccc(F)cc2)n1`, the results for the growth inhibition in assay [1] and in assay [4] were 52% (active) and 85% (active), respectively. In addition, the inhibition in assay [2] is 1%; in assay [3], -2%. Moreover, the outcome in assay [5], in assay [6], in assay [7] and in assay [8] was inactive.
